High-throughput results deposited in PubChem by National Center for Advancing Translational Sciences (NCATS).
Lassa entry inh: Lassa virus entry inhibition; Lassa virus pseudotype entry inhibition, cell reporter; Potency, µM (highest dose often 37.9 µM), for inactives: at the top dose activity change, negative = inhibition, usual class: inhibitors; 300,000 tested, 1.2% active; AID 540256; calls by dose curve; tested in HEK293 cells; further: potency means the concentration at half of the fitted maximal effect; nearly all actives have a fitted effect of over 50% in size
Marburg entry inh: inhibitors of Marburg virus binding or cell entry. Marburg virus pseudotyped entry inhibition, cell reporter. Potency, µM (doses to about 37.8 µM), inactives show at the top dose activity change, negative = inhibition, usual class: inhibitors. 300,000 tested, 1.8% active. AID 540276; calls by dose curve; tested in HEK293 cells; further: potency means the concentration at half of the fitted maximal effect
VACV Venus inh: vaccinia inhibition (Venus reporter) | Potency, µM (top dose mostly 36.5 µM), inactives show top-dose activity change, negative = inhibition, actives largely listed as inhibitors | 330,000 tested, 0.46% active | Vaccinia virus Venus reporter expression, fluorescence; calls by dose curve; tested in A549 cells; further: potency means the concentration at half of the fitted maximal effect; nearly all actives have a fitted effect of over 30% in size
VACV mCherry inh: inhibitors of vaccinia virus infection (mCherry reporter signal); Vaccinia virus mCherry reporter infection, fluorescence; Potency, µM (series often up to 36.5 µM), without a hit: at the highest dose activity change, negative = inhibition, usual class: inhibitors; 310,000 tested, 0.63% active; calls by dose curve; tested in A549 cells; further: potency means the concentration at half of the fitted maximal effect; nearly all actives have a fitted effect of over 35% in size
FMDV antiviral: antivirals against foot and mouth disease virus; FMDV antiviral cell-based qHTS; Potency, µM (top dose mostly 57.9 µM), without a hit: top-dose activity change, negative = inhibition, usual class: inhibitors; 410,000 tested, 1.2% active; AID 1159524; calls by dose curve; tested in HEK293T cells; further: read-out not given here; potency means the concentration at half of the fitted maximal effect; nearly all actives have a fitted effect of over 45% in size
HCMV antiviral: blocks human cytomegalovirus replication. HFF cells, HCMV-luciferase reporter, 72 h; stronger effect = lower value. activity change, negative = inhibition, % at 57.5 µM. 410,000 tested, 4.5% active; in the data active means activity change below about -60%; inconclusive means no clear call, values can overlap the other calls; inactive means above about -39%
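Human foreskin fibroblasts infected with luciferase-reporter HCMV at MOI 1 PFU/cell, compounds at two doses. Luciferase measured 72 h post infection; normalized to buffer-only basal and Salinomycin (10uM) controls.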
An asterisk follows results filed as active; i = inactive; ? = inconclusive; · = not tested or not shown; ! = not confirmed by another sample; [ ] = remark or other dose. A selection: hits, their analogues and other compounds. The true share with any hit is near 6.5%. On the % scale 0 is the no-effect control and ±100 the full control effect.

SMILES	Lassa entry inh	Marburg entry inh	VACV Venus inh	VACV mCherry inh	FMDV antiviral	HCMV antiviral
CC(C)CCn1c(=O)c2sccc2n2c(CCCC(=O)NC3CCC(C)CC3)nnc12 (stereo not given)	13.6%[46.1 µM]	·	-5.3%	-13.6%	-4.5%	-20.5
OCC1(CCc2ccccc2)CCN(Cc2cc(Cl)ccc2O)CC1	-0.1%	3.0%[14.2 µM]	-7.8%	-7.3%	-17.1%	-28.1
CCCCCc1c(-c2cccc(F)c2)ncn1CCc1ccccc1OC	·	·	-19.5%	-23.8%	22.4µM*	?
Cc1nn(C)c(C)c1/C=C/C(=O)c1ccc(Cl)cc1Cl	?	?	?	?	?	-80.9*
COc1cc2nc(N3CCCN(C)CC3)nc(N3CCN(C)CC3)c2cc1OC	·	·	?	-28.3%	·	·
CC1CCCCN1S(=O)(=O)c1ccc(C(=O)N(CCCN(C)C)c2nc3cc4c(cc3s2)OCO4)cc1 (stereo not given)	-4.8%	?	-20.4%	-15.8%	-21.8%	-69.7*
C#CCCCO/N=C1\C[C@@H](O)[C@@H](O)[C@@H]2[C@@H]3C(=O)N(C(C)(C)C)C(=O)[C@@H]3CC[C@H]12	·	11.8%[14.2 µM]	·	·	·	·
Cc1ccc(C)c(N2CCN(C(=O)C3CCN(S(=O)(=O)c4c(C)noc4C)CC3)CC2)c1	·	1.9%	·	·	?	-68.4*
Cc1cnc(CNc2ccnc(-c3ccccc3C(F)(F)F)n2)cn1	·	·	·	·	-11.3%	·
COc1ccc(C2Nc3ccc(NC(=O)CO)cc3C(=O)N2Cc2cccc(Cl)c2)cc1COc1ccc(NC(C)=O)cc1 (stereo not given)	·	·	-25.9%	-1.5%	·	·
O=C(C1CCN(S(=O)(=O)c2cccnc2)CC1)N1CCN(c2ccccc2Cl)CC1	1.8%	-2.9%	-18.1%	·	?	-2.1
CCOc1cc(CNc2ccc(Br)cc2)cc(Br)c1OCC(=O)NC(C)(C)C	-10.0%	-20.1%	?	-11.0%	?	?
CC(C)c1nnc(NC(=O)c2nc(S(=O)(=O)Cc3ccc(F)cc3)ncc2Cl)s1	?	?	-6.3%	i	-20.5%	-101.9*
CC(C)c1onc(-c2c(Cl)cccc2Cl)c1COc1ccc(/C=C/c2cccc(C(=O)O)c2)c(Cl)c1	·	·	·	·	-17.8%	·
O=C(N/N=C/c1cccc2ccccc12)c1n[nH]c2c1CCCC2	-34.9%[46.1 µM]	?	-17.6%	-10.8%	31.4%	-16.1
O=c1oc2ccccc2c2c1nnn2CCO	9.5%	17.5%[46.1 µM]	-12.6%	-21.2%	-11.5%	-63.4*
CN(C)S(=O)(=O)c1ccc(C(=O)Nc2ccnn2C2CCCCC2)cc1	-15.8%	?	·	·	28.2µM*	-7.8
O=C(Nc1sc2c(c1C(=O)O)CCCC2)c1cccc(Cl)c1	·	·	·	·	18.1%	27.8
CCCCn1c(SCC(=O)N(CC)C2CCS(=O)(=O)C2)nc2cc(S(N)(=O)=O)ccc21 (stereo not given)	13.5%	4.9%[46.1 µM]	-9.2%	-3.1%	12.2%	?
O=C(NCCc1nnc2n1CCN(Cc1cc3ccccc3o1)CC2)c1ccoc1	·	·	-11.2%	i	-28.1%	·
CCOC(=O)CN1C(=O)NC(CCc2ccccc2)C(C(=O)OC)=C1C (stereo not given)	?	-23.0%[14.2 µM]	·	·	·	·
CC1(C(=O)OCC(=O)Nc2ccc(C(N)=O)cc2)CC1(Cl)Cl (stereo not given)	-1.4%	-17.0%[46.1 µM]	-0.7%	-2.7%	1.3%	-29.6
CC(=NNC(=S)N1CCCCCC1)c1cccc2cccnc12	?	?	?	?	21.1%	-74.9*
CCOc1ccc(/C=C/C(=O)c2ccccc2)cc1OC	7.5%	-8.7%	-15.0%	-14.5%	-15.4%	-1.4
Cc1ccc(NC(=O)N(Cc2ccc3c(c2)OCO3)C2CCN(Cc3ccccc3)CC2)cc1Cl	11.2µM*	·	?	?	-15.2%	-70.7*
SMILES	Lassa entry inh	Marburg entry inh	VACV Venus inh	VACV mCherry inh	FMDV antiviral	HCMV antiviral
COc1ccccc1-c1nc(-c2ccccn2)no1	·	·	-8.0%	-10.3%	-72.0%	?
Cc1cccc(N2CCN(C(=O)C3CCCN(S(=O)(=O)c4ccc(Br)s4)C3)CC2)c1C (stereo not given)	?	?	-9.6%[7.34 µM]	-14.3%[7.34 µM]	?	-61.7*
COc1cc2c(cc1OC)C(c1ccccc1)N(C(=O)c1ccccc1)CC2 (stereo not given)	·	·	·	·	-15.2%	-60.5*
C=CCN1C(=O)C(O)(CC(=O)c2ccco2)c2cc(Br)ccc21 (stereo not given)	·	·	-7.4%	-23.9%	-16.9%	-81.8*
COc1ccc(CCn2c(=S)[nH]c(=O)c3cccnc32)cc1OC	·	·	-29.4%	-16.5%	·	·
O=C1/C(=C/c2cccs2)SC(=S)N1CCCC(=O)N(CCO)c1ccccc1	?	3.7%[46.1 µM]	-17.0%	-14.5%	-20.0%	-97.6*
NS(=O)(=O)C#Cc1ccccc1	5.8µM*	?	·	·	?	·
